CHX counter = counter-screen for Shiga toxin inhibitors: cycloheximide protein synthesis inhibition; cell reporter, cycloheximide protein synthesis inhibition counterscreen; max response, %; hit rate 12% among 300,000; AID 2314; in the data active = max response mostly above about 13%, no sharp cut-off; inactive = mostly below about 14%; also: read at 38.3 µM for the half of the compounds with a filed dose; 0% is about no effect
FMDV antiviral = antivirals against foot and mouth disease virus. FMDV antiviral cell-based qHTS. Potency, µM (series often up to 57.9 µM), for the others: at the highest dose activity change, negative = inhibition, usual class: inhibitors. hit rate 1.2% among 410,000. AID 1159524; calls by dose curve; tested in HEK293T cells; also: read-out not given here; potency is read from the fitted curve at half-maximal effect; % is scaled to controls: 0 for no effect and ±100 for the full control effect; nearly all actives have a fitted effect of over 45% in size
HCV inh = blocks hepatitis C virus. Huh7.5.1 HCVcc-Cre infection, luciferase reporter, 44 h. AID 651820. Potency, µM (highest dose often 41.8 µM), inactives show top-dose activity change, negative = inhibition, most hits filed as inhibitors. hit rate 3.4% among 340,000; active = well fitted inhibition curve with a large enough effect; inconclusive = small, poorly fitted or top-dose-only effect, or another doubt; inactive = no such curve, though single readings can be large or run the other way; also: potency is read from the fitted curve at half-maximal effect; % is scaled to controls: 0 for no effect and ±100 for the full control effect
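Compounds are dispensed onto cells plated 4 h earlier at 1,000 per well, with HCVcc-Cre virus (about 0.5 moi) added next. Following 44 h of culture, luminescent signal is measured for 15 sec after 15 min with substrate at room temperature.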
Shiga inhibitor = Shiga toxin inhibition; Vero cells, Shiga toxin protein synthesis inhibition reporter; inhibition, % at 38.7 µM; hit rate 9.2% among 290,000; in the data active = inhibition mostly above about 28%, no sharp cut-off; inactive = mostly below about 43%; also: 0% is about no effect
Marburg entry inh = Marburg virus entry inhibition; Marburg virus pseudotyped entry inhibition, cell reporter; Potency, µM (doses to about 37.8 µM), for the others: at the top dose activity change, negative = inhibition, actives largely listed as inhibitors; hit rate 1.8% among 300,000; AID 540276; calls by dose curve; tested in HEK293 cells; also: potency is read from the fitted curve at half-maximal effect; % is scaled to controls: 0 for no effect and ±100 for the full control effect
LASV entry inh = Lassa virus entry inhibition; Lassa virus pseudotype entry inhibition, cell reporter; Potency, µM (doses to about 37.9 µM), inactives show top-dose activity change, negative = inhibition, most hits filed as inhibitors; hit rate 1.2% among 300,000; AID 540256; calls by dose curve; tested in HEK293 cells; also: potency is read from the fitted curve at half-maximal effect; % is scaled to controls: 0 for no effect and ±100 for the full control effect; nearly all actives have a fitted effect of over 50% in size
An asterisk follows results filed as active; u = inconclusive; x = not tested or not shown; + = active, no number; [ ] = dose if it differs, or a comment. In the library only some 13% were active in any assay of this set; here they are far more common.

SMILES	CHX counter	FMDV antiviral	HCV inh	Shiga inhibitor	Marburg entry inh	LASV entry inh
CCc1cc2c(=O)c(-c3nc4ccccc4n3C)c(C)oc2c(CN(CC)CC)c1O	-2	-9%	-9%	-2	-4%	15%
CC(C)(C)OC(=O)N1CCC[C@H]1c1nnc(SCc2c(F)cccc2Cl)o1	-2	0%	12%	-4	-39%	u
O=C(N/N=C/c1ccoc1)c1ccc(Br)cc1	36*	24%	5%	36*	x	x
CCc1nnc(NC(=O)NC(C)(C)C)s1	24*	37%	13%	95	7%	u
COc1cccc(-c2c(-c3cc(OC)cc(OC)c3)n(C)c3ccc(-c4ccc5[nH]ccc5c4)cc23)c1	x	19%	u	x	-6%	x
Cc1ccccc1OCC(=O)Nc1ccc(N2CCN(C)CC2)c(Cl)c1	29*	39%	-23%	85*	u	16%[46.1 µM]
O=C(NCCN1Cc2ccccc2C1=O)c1cccs1	21*	25%	3%	47*	u	u
CC(C)(C)NC(=S)NNC(=O)c1ccccc1Cl	10	25%	6%	20	37%	12%
CCOC(=O)c1sc(N(Cc2ccccc2)C(=O)CSc2nnc(C3CC3)n2N)nc1C	17*	35%	-20%	79*	-14%	-17%
CCn1cc(CNC(=O)NC2CCCCC2)c(C)n1	19*	29%	5%	65*	u	13%
COc1ccccc1/C=N/NC(=O)CSc1cc(C)nc2ccccc12	7	-27%	-28%	-3	u	u
Cc1ccc(C)c(NC(=O)c2cc3ccccc3o2)c1	51*	55%	-11%	75*	x	x
O=C(O)C[C@H](NC(=O)COc1ccc(Cl)cc1Cl)C(=O)O	x	x	x	x	1%	x
O=C1NC(=O)C(=Cc2ccc(N3CCOCC3)o2)C(=O)N1	1	9%	19%	20	10%[46.1 µM]	-11%[46.1 µM]
Cn1nccc1C(=O)N1CCN(c2cccc(C(F)(F)F)c2)CC1	4	u	-1%	11	7%[46.1 µM]	14%[46.1 µM]
CC(=O)Nc1ccc(S(=O)(=O)Nc2nnc(CC(C)(C)C)s2)cc1	22*	4%	16%	76*	-6%[46.1 µM]	-4%
O=C(NCCCCc1ccccc1)c1ccc(Br)o1	18*	14%	4%	15	3%	-7%
COC(=O)CSc1nnc(NC(=O)c2ccc3c(c2)OCO3)s1	-2	-10%	17%	-7	x	x
CC(=O)Nc1ccc(S(=O)(=O)Nc2nc3ccccc3s2)cc1	5	135%	-15%	-24	19%	17%
CCc1ccc(-c2csc3ncn(CC(=O)NCc4ccco4)c(=O)c23)cc1	15*	-29%	u	30*	u	u
CCN(CC)CCOCCOc1cc(C)c(Cl)c(C)c1	-4	x	11µM*	-9	u	-25%
O=C(Nc1ccc2c(c1)OCO2)N1CCCC1	9	42%	5%	55*	x	x
COc1ccc(CCNC(=O)Cc2ccc(Cl)cc2)cc1OC	2	55%	4%	x	x	x
CCCCCC(=O)NC(=S)Nc1ccc(N2CCCCC2)c(Cl)c1	-6	-7%	19%	-25	u	-22%
O=C(O)c1cccc(-c2ccc(/C=N/Nc3nn[nH]n3)o2)c1	10	54%	19%	10	7%[46.1 µM]	12%
CC(=O)c1sc(N/N=C\c2ccc(Br)cc2)nc1C	72*	19%	-17%	+	-1%	u
COC(=O)c1ccc(N2CCN(S(=O)(=O)c3c(C)cc(C)cc3C)CC2)c([N+](=O)[O-])c1	-2	-17%	-11%	-14	u	u
O=C(CCl)N(c1ccccc1)C1CCCCC1	-6	u	4µM*	-26	u	u
COc1ccc(/C=C/C(=O)OCC(=O)c2ccccc2F)cc1	x	39%	13%	x	-2%	-4%
Cc1ccccc1CNC(=O)c1oc2c(c1C)-c1nn(Cc3ccc(Cl)cc3)cc1CC2	x	-24%	x	x	x	-21%[46.1 µM]

From PubChem
